# Measurements from PubChem BioAssay AID743330 (NMMLSC, 2014).
# Calls of active or inactive are those of the source. The rule behind the calls is not given here.
# Tested on: Cdc42
# Assay: GTPase panel EC50 shift with labeled GTP level, profiling panel, mechanism study, biochemical, four GTPases, bead flow cytometry (AID 743330)
# Details: bead-based flow cytometry, fluorescent GTP binding to GTPases
SMILES,outcome,EC50
CCC1(C)Cc2c(sc(NC(=S)NC(=O)c3ccccc3)c2C(=O)O)CO1 (configuration not stated),inactive,
CC1(C)Cc2c(sc(NC(=S)NC(=O)c3ccc(F)cc3)c2C(=O)O)CO1,,76 nM (active)
